# Experimental data: PubChem BioAssay (NCI)
# About 83,000 compounds went through this panel and 20% of them were active in at least one assay; those are over-represented in the sample as a whole.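 Growth was measured after 48 h exposure to one concentration of compound in 96-well plates. Values under 10 count as active.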 Active and inactive are the calls of the source.
# Tested on: HL-60(TB) leukemia
# Assay: NCI-60 one-dose screen, 48 h (100 = growth as untreated, 0 = no growth, -100 = all killed)
# Details: 10 µM unless noted
row,Structure (SMILES),growth
1,Cc1cc2nc3c4cc(Cl)ccc4n(CC(=O)NCCN(C)C)c3nc2cc1C,56% (inactive)
2,CS(=O)(=O)c1nccc(-c2c(-c3cccc(OCc4ccc(Cl)c(C(F)(F)F)c4)c3)nc3sccn23)n1,12.5% (inactive)
3,Cc1[nH]c(C(=O)Nc2ccccc2OCc2cccc(C(=O)N3CCC[C@@H](N)C3)c2)c(Cl)c1Cl,-67.7% (active)
4,NC(N)=Nc1ccc(Oc2ccc(Nc3ccc(Cl)c(C(F)(F)F)c3)cc2)cc1,-33.8% (active)
5,Cc1ccc(-n2cc(/C=N/NC(=O)c3nc(N)n[nH]3)c(-c3ccc(S(C)(=O)=O)cc3)n2)cc1,95.1% (inactive)
6,COc1ccc(-c2nc(SCC(C)C)nc(N/N=C\c3cccc([N+](=O)[O-])c3)c2C#N)cc1,85.1% (inactive)
7,CCOC(=O)c1c(Nc2ccccc2)nn2c(-c3ccco3)c(C#N)cnc12,110% (inactive)
8,O=C(Oc1ccc2ccc(=O)oc2c1)c1ccc(Cl)cc1,106% (inactive)
9,COC(=O)CNC(=O)c1cccc(-c2cc(=O)c3c(OC)c(OC)c(OC)cc3o2)c1,109% (inactive)
10,Cc1ccc(NC(=O)/C=C/c2ccc(OCCCOc3ccc4c(C)cc(=O)oc4c3)cc2)cc1,98.5% (inactive)
11,O=C(Nc1cccc(-c2nc(-c3ccc(NC(=O)c4cccnc4)cc3Cl)no2)c1)Nc1ccc(NC(=O)C2CC2)c(C(F)(F)F)c1,-41.5% (active)
12,O=C1c2c(O)cc(O)cc2O[C@@H](c2ccc(O)cc2)[C@@H]1c1c(O)cc(O)c2c(=O)cc(-c3ccc(O)c(O)c3)oc12,103% (inactive)
13,O=C(COc1ccc(/C=C2\SC(=O)NC2=O)cc1)Nc1ccc(C(=O)/C=C/c2cc3ccccc3nc2Cl)cc1,79.6% (inactive)
14,NS(=O)(=O)c1ccc(Nc2nc(N/N=C/c3ccc(Cl)cc3)nc(Nc3ccccc3)n2)cc1,72.5% (inactive)
15,Clc1ccc2c(NCCCN3CCOCC3)c3oc4ccc(Cl)cc4c3nc2c1,67.7% (inactive)
16,Cc1cc(C)c(N2C(=O)CC(Nc3ccc(Cl)cc3Cl)C2=O)c(C)c1 (stereo not given),100% (inactive)
17,CCc1cc(OC(=O)N2CCN(CCC(C)(COC(C)(C)C)COC(C)(C)C)CC2)ccc1Nc1cc(-c2ccc(-n3cccn3)cc2)[nH]n1,66.5% (inactive)
18,CCN1C/C(=N\S(=O)(=O)c2ccccc2)N(CC)C1=S,100% (inactive)

row,Structure (SMILES),growth
1,CC(=O)C1=NN(c2ccc(Cl)cc2)C(=O)CN1C,105% (inactive)
2,COc1cc2oc(-c3cccc(NC(=O)[C@@H](N)C(C)C)c3)cc(=O)c2c(OC)c1OC,105% (inactive)
3,C=C(C)[C@@H]1CC[C@]2(COS(C)(=O)=O)CC[C@]3(C)[C@H](CC[C@@H]4[C@@]5(C)CCCNC(C)(C)[C@@H]5CC[C@]43C)[C@@H]12,34.1% (inactive)
4,CCCCNNC(=O)c1ccc(-c2cccc(F)c2F)cc1,28.4% (inactive)
5,C#CCn1cccc1CNc1ccc(OC)cc1,-63.1% (active)
6,COc1cc(-c2nc3ccc(-c4nnc(SCC(=O)Nc5ccc(C(=O)/C=C/c6ccc(Cl)cc6)cc5)o4)cc3[nH]2)cc(OC)c1OC,92.5% (inactive)
7,COC(=O)CCSC1=C(C)C(=O)c2ccccc2C1=O,34.9% (inactive)
8,O=C1CCCc2nc(Nc3ccc(S(=O)(=O)Nc4ccc([N+](=O)[O-])cc4)cc3)ncc21,110% (inactive)
9,C#CC(=O)N(c1ccc(OC)cc1OC)C(C(=O)NCC(=O)OCC)c1cccs1 (stereo not given),-51.2% (active)
10,O=C(CSc1nnc(-c2ccc(Cl)cc2)n1-c1ccccc1)Nc1ccccc1Cl,91.8% (inactive)
11,CCOC(=O)c1c(NC(=O)c2ccc(C(F)(F)F)cc2)sc2c3c(ccc12)OCN(C)C3,-27.6% (active)
12,Oc1ccc(CSc2nnc(-c3ccccc3)n2-c2ccccc2)c2cccnc12,7.9% (active)
13,NC(N)=Nc1ccc(Oc2cccc(Oc3ccc(Cl)c(C(F)(F)F)c3)c2)cn1,-69% (active)
14,C#C[C@]1(O)CC[C@H]2[C@@H]3CC=C4c5sc(Nc6ccc(OC)nc6)nc5CC[C@]4(C)[C@H]3CC[C@@]21C,10.1% (inactive)
15,N#Cc1c(-c2ccc(Br)cc2)cc(-c2c[nH]c3ccccc23)nc1N,28.8% (inactive)
16,N/C(=N\OC(=O)CSc1nc2ccccc2s1)c1ccc2ccccc2c1,105% (inactive)
17,C#C[C@]1(O)CC[C@H]2[C@@H]3CC=C4c5sc(-c6cccc(F)c6)nc5CC[C@]4(C)[C@H]3CC[C@@]21C,79.6% (inactive)
